# Assay outcomes deposited in PubChem BioAssay by National Center for Advancing Translational Sciences (NCATS).
# RORgamma inh – blocks mouse ROR gamma transcriptional activity; P51450; Drosophila S2 Gal4-RORgamma UAS-luciferase reporter, 20 h; Potency, µM (doses to about 53.6 µM), for the others: at the top dose activity change, negative = inhibition, hits mostly inhibitors; actives 5.4% (n = 310,000); AID 2551; note: % is set by controls: 0 for no effect and ±100 for the full control effect; nearly all actives have a fitted effect of over 60% in size
# Target sequence (P51450 whole entry, looked up, the tested form may be a part): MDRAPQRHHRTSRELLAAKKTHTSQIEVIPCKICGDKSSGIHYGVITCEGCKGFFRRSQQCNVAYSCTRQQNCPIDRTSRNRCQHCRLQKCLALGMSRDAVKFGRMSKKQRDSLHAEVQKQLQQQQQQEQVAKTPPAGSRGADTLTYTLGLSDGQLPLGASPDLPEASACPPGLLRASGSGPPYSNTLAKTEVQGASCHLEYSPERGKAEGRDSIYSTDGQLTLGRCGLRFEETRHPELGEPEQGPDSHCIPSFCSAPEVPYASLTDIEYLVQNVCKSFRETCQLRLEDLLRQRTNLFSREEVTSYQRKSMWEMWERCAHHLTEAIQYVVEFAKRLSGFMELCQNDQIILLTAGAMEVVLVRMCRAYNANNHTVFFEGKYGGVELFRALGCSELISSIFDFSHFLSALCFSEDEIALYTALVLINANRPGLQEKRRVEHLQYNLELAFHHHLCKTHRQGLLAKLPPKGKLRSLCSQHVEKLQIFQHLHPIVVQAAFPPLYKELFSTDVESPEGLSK
#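 Luciferase reporter read in Schneider cells carrying Gal4-RORγ (mouse) and UAS-Photinus luciferase; cells given compound 1 h before 700 uM copper sulfate induction, then incubated 20 h at ambient temperature.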
# KB-3-1 tox – KB-3-1 parental cell cytotoxicity; KB-3-1 viability, CellTiter-Glo ATP luminescence, 72 h; Potency, µM (titrated, usually from 46.1 µM), hits mostly cytotoxic; actives 1.4% (n = 400,000); AID 1347075; note: % is set by controls: 0 for no effect and ±100 for the full control effect; nearly all actives have a fitted effect of over 60% in size
#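 Here the drug-naive KB-3-1 line serves as comparator for MDR sub-line selectivity; cells received compound titrations, 72 h at 37 °C, then CellTiter-Glo readout.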
# KB-V1 cytotox – kills drug-selected multidrug resistant KB-V1 cells | KB-V1 MDR cells viability, CellTiter-Glo, 72 h | actives 3.4% (n = 400,000) | Potency, µM (series often up to 46.1 µM), most hits filed as cytotoxic | AID 1347076; note: % is set by controls: 0 for no effect and ±100 for the full control effect; nearly all actives have a fitted effect of over 60% in size
#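 Following 72 h at 37 degrees C with compound, KB-V1 cell viability was read by CellTiter-Glo luminescence, medium being phenol-red-free DMEM plus 10% FBS; concentration-response parameters came from normalized, curve-fitted qHTS data.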
# MCF10A rereplic – inducers of DNA re-replication in MCF 10A breast cells. MCF 10A DNA re-replication, Hoechst nuclear intensity, 48 h. Potency, µM (series often up to 46.1 µM), for inactives: top-dose activity, positive = re-replication, hits mostly activators. actives 2.9% (n = 350,000); note: % of control where 0% means no effect; nearly all actives have a fitted effect of over 50% in size
# Gal4-VP16 FLuc – counter-screen for ROR gamma inhibitors: Gal4-VP16 reporter; Drosophila S2 Gal4-VP16 UAS-luciferase, luminescence, 20 h; Potency, µM (titrated, usually from 53.6 µM), for the others: at the highest dose activity, negative = inhibition, most hits filed as inhibitors; actives 3.5% (n = 310,000); AID 2546;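 note: Gal4-VP16 expression switched on by copper sulfate through the metallothionein promoter; % is set by controls: 0 for no effect and ±100 for the full control effect; nearly all actives have a fitted effect of over 50% in size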
# SW480 rereplic – induces DNA re-replication in SW480 colon adenocarcinoma cells; Potency, µM (series often up to 46.1 µM), inactives show at the highest dose re-replication activation, hits mostly activators; actives 1.8% (n = 340,000); SW480 DNA re-replication, Hoechst DNA content imaging, 48 h; note: % of control where 0% means no effect; nearly all actives have a fitted effect of over 55% in size
#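 Quantitative HTS format with DMSO vehicle controls; 48 hr drug incubation at 37 C, then 40 min Hoechst staining and scanning imager measurement at 405 nm excitation.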
# Active calls of the source: *; i = inactive; ? = inconclusive; . = not tested or not shown; ! = a repeat was not active; [ ] = dose if it differs, or a comment. Most compounds without a hit are left out; they make up all but 10% or so of the library. Calls come from the whole dose curve; as a rule, active = well fitted curve in the direction sought with a large enough effect; inconclusive = small, poorly fitted or top-dose-only effect, or another doubt; inactive = no such curve, though single readings can be large; an effect the other way counts as inactive or inconclusive. Potency is the fitted concentration of half-maximal effect.
SMILES,RORgamma inh,KB-3-1 tox,KB-V1 cytotox,MCF10A rereplic,Gal4-VP16 FLuc,SW480 rereplic
COc1ccc(C(=O)CN2CCOCC2)cc1,.,i,i,.,.,.
CC1CCOC(=O)C=CC=CC(=O)OC2CC3OC4C5OC5(C)C(O)CC4(COC(=O)C1O)C2(C)C31CO1 (stereo not drawn),.,0.21µM*,5.8µM*,0.23µM*,.,?
CCCCn1c(=O)c(C(=O)Nc2ccccc2S(N)(=O)=O)c(O)c2ccccc21,34%,i,16µM*,?,?,15%
O=C1C=C2C=C[C@@H]3CC2(O1)[C@H]1CCCCN31,.,?,?,14%,.,-50%
COc1cc(C)c(CN2CCN(c3ccccc3)CC2)cc1C,37%,i,13µM*,8%,-14%,-13%
Cc1nc2cc(OC(=O)N(C)Cc3cccc(-c4ccncc4)c3)ccc2s1,.,?,i,.,.,.
C[C@@H]1C[C@H](C)C[C@H](C)[C@@H](O)CC(=O)O[C@H]([C@H]2CCC[C@H]2C(=O)O)C/C=C/C=C(/C#N)[C@H](O)[C@@H](C)C1,0.028µM*,.,.,.,?,.
CCC(C=C[C@@H]1OC(=O)C=C[C@H]1C)=C[C@H](C)CC=CC(C)=C[C@@H](C)C(=O)[C@@H](C)[C@H](O)[C@@H](C)CC(C)=CC(=O)O,?,.,.,.,1.3µM*,.
CN(C)C(=O)O/N=C(\N)COc1ccc(C(C)(C)C)cc1,?,i,?,?,?,12µM*
C#CCN1CC(=O)N(COC(=O)[C@@H]2[C@@H](C=C(C)C)C2(C)C)C1=O,9%[10 µM],.,.,0%,1%,-5%
N#Cc1ccccc1Cn1cc(C(=O)c2ccccc2F)c2ccccc21,6%,i,2.3µM*,18%,-17%,8%
COc1cc(OC)c2c(c1)OC(c1ccc(OC)c(OC)c1)C(O)C2 (stereo not drawn),13%,.,.,.,-16%,.
c1ccc(CCn2nnnc2CN2CCC(n3nnc4ccccc43)CC2)cc1,15%,i,5.8µM*,0%,16%,10%
C/C(=N\NC(=O)c1ccccc1)c1c(O)n(C2CCCCC2)c(=O)[nH]c1=O,10µM*,i,i,1%,20µM*,-7%
Cc1cccc(-n2c(=S)[nH]c3ccccc3c2=O)n1,13µM*,i,i,-1%,?,-13%
c1ccc(Cn2ccnc2)cc1,6%,i,i,4%,0%,-8%
O=C(O)c1ccc(-c2ccc3cc(C45CC6CC(CC(C6)C4)C5)c(O)cc3c2)cc1,?,.,.,.,11µM*,.
c1ccc(Nc2ccc(Nc3ccccc3)cc2)cc1,22%,i,i,-39%,-21%,?
CC(=O)OCC(N)C(=O)c1ccccc1 (stereo not drawn),7%,.,.,.,2%,.
O=C1C(=O)c2ccccc2-c2ccccc21,2µM*,5.2µM*,4.1µM*,?,3.2µM*,?
CCCSC(=O)Cl,15%,.,.,.,3%,.
CCc1ccc(C(=O)NN(C(=O)c2cc(C)cc(C)c2)C(C)(C)C)cc1,-1%,.,.,.,-2%,.
O=C(Nc1ccccc1)c1ccccc1I,26%,.,.,.,-12%,.
NC1=C(Br)C(=O)c2ccccc2C1=O,?,?,12µM*,?,?,-59%
O=C(N/N=C/c1c(O)n(-c2ccccc2)c(=S)[nH]c1=O)c1ccccc1,7.9µM*,i,i,0%,4%,-3%
SMILES,RORgamma inh,KB-3-1 tox,KB-V1 cytotox,MCF10A rereplic,Gal4-VP16 FLuc,SW480 rereplic
Nn1cnnc1,-6%,.,.,.,5%,.
CCCCCCC(=O)N/N=C/c1c(O)n(CCCC)c(=S)[nH]c1=O,?,i,i,19%,-24%,-22%
C/C(=N\NC(=O)c1ccccc1Cl)c1c(O)n(C2CCCCC2)c(=O)[nH]c1=O,7.1µM*,i,i,0%,11µM*,?
CN(Cc1cccc(-c2ccncc2)c1)C(=O)Oc1ccccc1Cc1ccccc1,.,15µM*,?,.,.,.
CC(=NCc1cccnc1)c1c(O)n(C2CCCCC2)c(=O)[nH]c1=O,6%,i,18µM*,12%,-17%,1%
COc1cc([N+](=O)[O-])c2nc(C)ccc2c1[N+](=O)[O-],.,i,?,?,.,15µM*
Nc1ccc(N)cc1,-5%,.,.,-10%,-3%,12%
